In PubChem BioAssay AID463117 (University of Pittsburgh Molecular Library Screening Center, 2010):
This is one part of the list. Unmarked numbers belong to inactive results. The source made the active and inactive calls.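 Rule for the calls: active = mean protection from necroptosis of at least 50% over duplicate tests; inactive = mean protection below 50%.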

Assay: rescue of L929 cells from caspase-blocker death – duplicate runs, confirmation (AID 463117);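 note: 0% = cells with zVAD alone and 100% = vehicle cells without zVAD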
Conditions: L929 zVAD-induced necroptosis rescue, ATP luminescence, 24 h; at 10 µM; active compounds read high
In the case of `CC(=O)c1cc(C#N)c(SCC(=O)Nc2nccs2)nc1C`, the activation (protection from necroptosis) is reported as 0.793%. In the case of `O=C(COc1cccc(-n2cnnn2)c1)NCCC1=CCCCC1`, the activation (protection from necroptosis) is reported as 36.6%. Work on `O=C(CSc1ccc([N+](=O)[O-])cn1)Nc1ccc(N2CCOCC2)c(Cl)c1` yielded an activation (protection from necroptosis) of 3.3%. For `Cc1ccc(NC(=O)COc2ccc(-n3ccnc3)cc2)cc1Cl`, the activation (protection from necroptosis) was 62.3% (active). In the case of `Cc1cccc(NC(=O)Nc2ccc3c(c2)OCO3)n1`, the activation (protection from necroptosis) is reported as -0.556%. With `C[C@@H]1C[C@@H]2O[C@H]2/C=C\C=C\C(=O)Cc2c(Cl)c(O)cc(O)c2C(=O)O1` the activation (protection from necroptosis) was 76.5% (active). With `COc1cc(N=Cc2c(O)[nH]c3ccccc23)cc(OC)c1OC` the activation (protection from necroptosis) was 72.9% (active). For `COc1ccc(N=Cc2c(O)[nH]c3ccccc23)cc1OC`, the activation (protection from necroptosis) was 76% (active). With `CCN(CC)S(=O)(=O)c1ccc(NC(=O)c2cccnc2Cl)c(NC(=O)c2cccnc2Cl)c1` the activation (protection from necroptosis) was 2.93%. In the case of `Cc1cc(-n2cnc(-c3cn(C)nc3C)n2)no1`, the activation (protection from necroptosis) is reported as 27.6%. `CC1CCCC(C)N1CCCNC(=O)c1cc2c(=O)n(C)c3ccccc3c2n1C` (stereo not drawn) showed an activation (protection from necroptosis) of 37.3%. With `COc1ccc(Nc2ncc(F)c(N3CCOCC3)n2)cc1` the activation (protection from necroptosis) was 1.91%. `CCOc1ccc(C(=O)Nc2nccs2)cc1[N+](=O)[O-]` gave an activation (protection from necroptosis) of 1.6%. Compound `Cc1csc(NC(=O)NC2(C(F)(F)F)Oc3ccccc3O2)n1` has an activation (protection from necroptosis) of 1.61%. `Cc1ccc(Nc2ccccc2N)cc1` gave an activation (protection from necroptosis) of 5.52%. `CC1CCCCC1NC(=O)/C(C#N)=C/C=C/c1ccccc1[N+](=O)[O-]` (stereo not drawn) showed an activation (protection from necroptosis) of 4.07%. `CCOC(=O)N1CCN(C(=O)CNC(=O)Cc2ccc(Cl)cc2)CC1` gave an activation (protection from necroptosis) of 34.3%. With `Cc1ccccc1NC(=O)CSC1=NCCN1` the activation (protection from necroptosis) was 7.19%.
